Bioassay records as filed in PubChem.
BAZ2B inh = blocks human BAZ2B; Q9UIF8; AlphaScreen BAZ2B-H3K14Ac peptide displacement; Potency, µM (titrated, usually from 114 µM), inactives show at the top dose activity change, negative = inhibition, usual class: inhibitors; 360,000 compounds, 4.4% hits; AID 504333; also: % is scaled to controls: 0 for no effect and ±100 for the full control effect; nearly all actives have a fitted effect of over 60% in size
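AlphaScreen displacement of biotin-H3(5-23)K14Ac peptide (50 nM final) from BAZ2B (50 nM final) in PBS pH 7.4, 0.01% Tween-20; complex preformed 30 min RT, then compounds (top 110 uM) 30 min RT, beads 20 min dark.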
HP1b binding inh = blocks HP1-beta chromodomain binding to methylated histone tails; Potency, µM (series often up to 114 µM), for the others: at the top dose activity change, negative = inhibition, usual class: inhibitors; 390,000 compounds, 0.56% hits; AlphaScreen HP1-beta / biotin-H3K9me3 peptide binding; P83916; also: nearly all actives have a fitted effect of over 70% in size
Target sequence (P83916 whole entry, looked up): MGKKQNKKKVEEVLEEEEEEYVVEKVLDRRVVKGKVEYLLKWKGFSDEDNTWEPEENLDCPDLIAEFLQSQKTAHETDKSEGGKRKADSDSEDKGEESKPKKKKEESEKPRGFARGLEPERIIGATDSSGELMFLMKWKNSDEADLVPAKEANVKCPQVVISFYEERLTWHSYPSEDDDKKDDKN
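AlphaScreen: HP1-beta (50 nM) preformed 30 min with biotin-H3(1-18)K9me3 peptide (50 nM) in PBS pH 7.4, 0.01% Tween-20. Compound added for 30 min at RT, then streptavidin donor/nickel chelate acceptor beads (10 ug/mL) for 30 min.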
G9a inh = G9a (human) methyltransferase inhibition. Potency, µM (doses to about 102 µM), inactives show top-dose activity, negative = inhibition, actives largely listed as inhibitors. G9a H3K9 monomethylation, AlphaScreen, 2 h. Q96KQ7. 350,000 compounds, 8.8% hits. AID 504332; also: % is scaled to controls: 0 for no effect and ±100 for the full control effect; nearly all actives have a fitted effect of over 75% in size
Target sequence (Q96KQ7 913-1193 limits assumed): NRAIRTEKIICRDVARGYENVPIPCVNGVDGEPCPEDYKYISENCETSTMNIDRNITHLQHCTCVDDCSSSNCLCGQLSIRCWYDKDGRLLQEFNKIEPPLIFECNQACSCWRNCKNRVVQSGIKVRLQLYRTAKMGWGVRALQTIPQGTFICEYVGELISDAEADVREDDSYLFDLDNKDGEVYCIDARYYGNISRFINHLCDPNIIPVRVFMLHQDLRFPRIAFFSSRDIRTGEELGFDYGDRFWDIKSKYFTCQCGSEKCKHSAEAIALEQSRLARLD
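Readings reflect AlphaScreen signal from monomethyl-H3K9 antibody detection. HMT at 20 nM; substrate b-H3K9 500 nM; cofactor SAM 20 uM; 2 h RT reaction; compounds tested as titrations in qHTS with 15 min preincubation.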
PLK1 PBD block = blocks phosphopeptide binding to human PLK1 polo-box domain | P53350 | Plk1 PBD binding of FITC phosphopeptide, fluorescence polarization | Potency, µM, without a hit: max response, negative = inhibition, actives largely listed as inhibitors | 360,000 compounds, 2.8% hits | AID 720504; also: series mostly up to about 57 µM; % is scaled to controls: 0 for no effect and ±100 for the full control effect; nearly all actives have a fitted effect of over 65% in size
JMJD2A Tudor inh = JMJD2A Tudor domain (human) inhibition; Potency, µM (doses to about 114 µM), inactives show at the highest dose activity change, negative = inhibition, usual class: inhibitors; AlphaScreen JMJD2A-Tudor / H3K4me3 peptide binding; O75164; 390,000 compounds, 4.4% hits; AID 504339; also: % is scaled to controls: 0 for no effect and ±100 for the full control effect; nearly all actives have a fitted effect of over 50% in size
12-LOX inh = inhibitors of human 12S-lipoxygenase ALOX12; P18054; purified 12hLO, xylenol orange hydroperoxide absorbance; Potency, µM (doses to about 108 µM), without a hit: top-dose activity change, negative = inhibition, actives largely listed as inhibitors; 580,000 compounds, 1.1% hits; also: % is scaled to controls: 0 for no effect and ±100 for the full control effect
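Purified human 12hLO (150 nM final) in 25 mM Hepes, 0.01% Triton X-100, pH 7.0 was preincubated 15 min at room temperature with compound. Then 40 uM arachidonic acid was added, 30 min. Hydroperoxide was read by Fe-XO absorbance ratio 573/405 nm.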
* hit, by the source's call; ? = inconclusive; . = no result shown; [ ] = another dose, or the depositor's remark. The list is not random: actives were taken first. Their share in the collection is about 9%. Calls follow the shape of the dose curve; as a rule, active = well fitted curve in the direction sought with a large enough effect; inconclusive = small, poorly fitted or top-dose-only effect, or another doubt; inactive = no such curve, though single readings can be large; an effect the other way counts as inactive or inconclusive. Potency is read from the fitted curve at half-maximal effect.

SMILES	BAZ2B inh	HP1b binding inh	G9a inh	PLK1 PBD block	JMJD2A Tudor inh	12-LOX inh
O=C(Nc1ccc(Br)cn1)c1cccc(-c2cc3ccccc3oc2=O)c1	?	-2%	25µM*	-7%	-30%	-19%
Cc1ccc(/C=N/N=C/c2ccc(C)cc2)cc1	0%	?	-6%[59 µM]	21µM*	-22%[57.1 µM]	-12%
O=C(O)Cn1nc(-c2ccc(F)cc2)oc1=O	-3%	?	-10%[2.33 µM]	24µM*	?	0%
COc1ccc(OC)c(C(=O)c2ccc([N+](=O)[O-])cc2)c1	.	-29%[57 µM]	.	2%	89µM*	-11%
CN(Cc1nc2ccccc2c(=O)[nH]1)C(=O)c1cccc(NC(=O)c2cccs2)c1	.	8%	.	-12%	-26%	-14%
COc1ccc(CC(=O)NC2CC(C)(C)NC(C)(C)C2)cc1OC	-25%	13%	?	-1%	-1%	-9%
Cc1ccccc1OCCOCCN1CCCCCC1	?	?	40µM*	1%	?	-11%
CCCN(CCC)CCNC(=O)C1CCCN(S(=O)(=O)c2ccc3c(c2)oc(=O)n3C)C1 (configuration not stated)	16%	5%	.	-5%	-15%	3%
Cc1oc(/N=C/c2ccc(O)cc2O)c(C#N)c1C	-4%	-4%	45µM*	?	-7%	?
CC(C)N(C(=O)CSc1nnc(-c2cc3ccccc3cc2O)n1Cc1ccco1)C(C)C	-31%	11%	13µM*	-7%	-35%	-7%
Cc1ccc2nc(-c3ccc(C)o3)c(NC3CCCC3)n2c1	.	8%	.	.	?	.
Nc1c(C(=O)Nc2ccccc2)sc2nc3c(c(-c4ccco4)c12)CCCC3	10%	69%	81%[59 µM]	-12%	9%	-1%
CNc1sc(C(=O)c2cccs2)c(N)c1-c1nc2ccccc2s1	-6%	-16%	?	-17%	50µM*	0%
Cc1cc(Br)ccc1NC(=O)CN(C)C(=O)CCc1ncc(-c2ccccc2F)o1	.	.	.	.	.	-23%
CS(=O)(=O)c1ccccc1NC(=O)CNc1cc(Cl)ccc1N1CCOCC1	.	.	.	.	.	-8%
CCCn1c(SC2C(=O)CC(C)(C)CC2=O)nc2c1c(=O)n(C)c(=O)n2C	?	73%	56µM*	-10%	-5%	?
COc1ccccc1CNC[C@@H]1C=C(C)[C@H](Cc2nc3c(C)cccc3[nH]2)C[C@H]1C(C)C	.	.	.	.	.	56µM*
O=C(Nc1ccc2c(c1)OCCO2)C1CCN(S(=O)(=O)c2ccc3c(c2)OCCO3)CC1	1%	4%	4%[59 µM]	1%	-21%	6%
O=C(c1ccco1)N1CCN(C(c2ccc(Cl)cc2)c2nnnn2CC2CCCO2)CC1 (configuration not stated)	?	0%	-47%[12.7 µM]	-7%	79µM*	?
COc1ccc(O)c(C(c2c(C)[nH][nH]c2=O)c2c(C)[nH][nH]c2=O)c1	-9%	21%	-49%	7.5µM*	2%[11.4 µM]	-18%
CC(C)(CCc1ccccn1)C(=O)C(CCc1ccccn1)CCc1ccccn1	.	27%	.	3%	-16%	-3%
NNC(=O)c1cc(O)c(O)c(O)c1	18µM*	45µM*	8.9µM*	?	1.8µM*	?
COc1ccccc1CN1CCN(Cc2ccco2)CC1	25µM*	?	45µM*	2%	4µM*	?
CC(=O)Oc1ccc(C23CC4CC(CC(C4)C2)C3)cc1C(=O)O	3%	.	-1%	.	.	.
CCCc1nn2c(=O)cc(COC(=O)c3cccc(NC(=O)CCc4ccccc4)c3)nc2s1	-8%	40%	15%[59 µM]	.	-21%	-1%
SMILES	BAZ2B inh	HP1b binding inh	G9a inh	PLK1 PBD block	JMJD2A Tudor inh	12-LOX inh
CCCN1CCC(=O)N(CCN=[N+]=[N-])CC1	4%	26%	19%	-20%	-5%	3%
CCOC(=O)c1cc(-c2ccc(F)cc2)n(CCC(=O)Nc2nc3ccc(OC)cc3s2)c1C	?	-25%	-49%[59 µM]	.	56µM*	?
COc1cc(/C=C2\N=C(c3ccccc3)NNC2=O)cc(OC)c1OC	-21%	28%	25µM*	-3%	-17%	?
CCOc1ccc(S(=O)(=O)N/N=C(\C)c2ccc(OC)cc2OC)cc1	-14%	?	?	15µM*	-19%[11.4 µM]	-22%
O=C(NN1CCCCC1)c1cccc(COc2ccc(Cl)cc2)c1	0%	31%	-1%[59 µM]	-10%	-9%	-10%
CCN1/C(=N\N)c2cccc3cccc1c23	7.9µM*	?	-169%[59 µM]	-9%	7.9µM*	41%
COc1cc(Cl)c(C)cc1NC(=O)c1c(C)oc2nc(C)nc(N3CCCC3)c12	-25%[57.1 µM]	52%	?	.	-26%	?
Cc1cc(C)n(CC(=O)O)c(=O)c1[N+](=O)[O-]	-17%	15%	45µM*	-2%	-8%	-7%
CCOc1cc(C)nc(NCCc2ccc(OC)c(OC)c2)n1	-5%	24%	5%[12.7 µM]	2%	-24%	-19%
O=C(Nc1ccc(F)cc1)NC1CCN(Cc2nnnn2Cc2ccco2)CC1	-3%	2%	-8%[59 µM]	-14%	?	?
O=C(Nc1cccc(S(=O)(=O)N2CCCCC2)c1)c1ccc(OCC2CCCO2)cc1 (configuration not stated)	.	23%	56µM*	5%	-13%	-18%
O=C(NCCN1CCC(n2c(=O)[nH]c3ccccc32)CC1)c1ccc(F)cc1	.	.	.	-6%	.	35µM*
Cn1c(=O)c(-c2cccc(Cl)c2)c(O)c2ccccc21	.	37%	.	-1%	4%	199%
COC(=O)C1=NN[C@H](C(=O)OC(C)(C)C)[C@H]1c1ccccc1	7%	16%	6%	-11%	-16%	-24%
CCOC(=O)c1c(CC(C)C)csc1NC(C)=O	54%	83%	15%[12.7 µM]	-5%	30%	-1%
